Molecules are shown by their SMILES. About 83,000 compounds went through this panel and 20% of them were active in at least one assay; those are over-represented in the sample as a whole.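 Activity criterion: percent growth below 10, measured after cells in 96-well plates were exposed to a single compound concentration for 48 hours.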 A number with no mark means an inactive call. Calls of active or inactive are those of the source.

The experiment relates to HL-60(TB) leukemia. Briefly: NCI-60 one-dose screen, 48 h (100 = growth as untreated, 0 = no growth, -100 = all killed). To be noted: 10 µM unless noted.

As for `CCCCCC(CCCCC)C(=O)O`, the growth was 90.4%.

With `CCCCCN(CCCCC)CCCNc1c2c(nc3ccc(Cl)cc13)CCCC2`, the growth is 48.8%.

`C=C(CN1CC=CCC1)[C@@H]1CC[C@]2(C(=O)OC)CC[C@]3(C)[C@H](CC[C@@H]4[C@@]5(C)CC[C@H](OC(C)=O)C(C)(C)[C@@H]5CC[C@]43C)[C@@H]12`: the growth was 49.6%.

For `O=C(CN1CCOCC1)Nc1ccc2ncnc(Nc3ccc(Oc4cccc(C(F)(F)F)c4)c(Cl)c3)c2c1`, the growth is 70.1%.

`CC(C)c1ccc(C(=O)Nc2nc3ccc(O)c(CN(C)C)c3s2)cc1`: the growth was 76.8%.

Regarding `N=C(N)c1ccc(-c2ccc(-c3cncc4ccccc34)s2)s1`, the growth is 13.6%.

With `O=CNc1ccc2c(c1)Cc1cccc(NC=O)c1-2`, the growth is 70.6%.

In the case of `CN(C)CCCC1(c2ccc(F)cc2)OCc2cc(-c3csc4ccccc34)ccc21` (stereo not drawn), the growth was -52.1% (active).

Consider `Oc1ccc(N=Cc2ccccc2)cc1`, for which the growth was 0.519% (active).

As for `Clc1ccc2[nH]cc(-c3cncn3CCc3ccccc3)c2c1`, the growth was 45.1%.

As to `O=[N+]([O-])c1cccc(-c2nc3sccn3c2-c2ccnc(NCCNS(=O)(=O)c3ccc(C(F)(F)F)cc3)n2)c1`, the growth was 16%.

In the case of `COc1ccc(-c2cc(-c3nnc(SCC(=O)Nc4ccc(C(C)=O)cc4)n3-c3ccccc3)c3ccccc3n2)cc1OC`, the growth was 100%.

In the case of `N#Cc1c(-c2ccccc2)c(C#N)c2c(C#N)c(N)nn2c1N`, the growth was -17.2% (active).

On to `COc1cc(C(=O)N2CCN(c3ccccc3OC)CC2)c(N)cc1OCCCN1CCN(c2ccccc2OC)CC1`, for which the growth was 85.3%.

With `COc1ccc2nc3nc4ccc[nH]c4cc3c2c1`, the growth is 85.6%.

Take `COc1ccc(-c2nc3sccn3c2-c2ccnc(NCCNS(=O)(=O)c3ccc(C(F)(F)F)cc3)n2)cc1`: the growth is 4.59% (active).

As to `COc1ccc(-c2nnc(N3CCN(C(=O)CN4CCN(c5ccc(OC)cc5)CC4)CC3)nc2-c2ccc(OC)cc2)cc1`, the growth is -71.6% (active).

For the molecule `O=C(c1nc2ccccc2[nH]1)C1C(c2ccc([N+](=O)[O-])cc2)C2CC3CCCCC3N2[C@@]12C(=O)Nc1cc(Cl)ccc12` (stereo partly drawn), the growth was 8.45% (active).

Consider `CCCn1cnc2c(c1=N)C(c1ccc(Cl)cc1)c1sc3c(F)cccc3c1O2` (stereo not drawn), for which the growth is 62.5%.

Turning to `Nc1ncnc2c1ncn2C1(CO)OCC(O)C(O)C1O` (stereo not drawn), the growth is 95.9%.

In the case of `CC(C)CCSc1nc(-c2ccc(F)cc2)c(C#N)c(N2CCCCC2)n1`, the growth was 73.1%.

In the case of `CC(=O)Oc1ccccc1C(=O)Nc1ncc([N+](=O)[O-])s1`, the growth was -43.8% (active).

Turning to `Cc1nc2sc(C(=O)Nc3ccccc3)c(N)c2cc1C(=O)/C=C/c1ccccc1`, the growth was 3.44% (active).

For the molecule `CC/C=C\C[C@H](O)C/C=C1/C(=O)C=C[C@@H]1C/C=C\CCCC(=O)NC(C)C`, the growth is -28.2% (active).

`C[C@@H]1C(=O)N(C[C@@H](Cc2ccccc2)NC(=O)OCc2ccccc2)[C@]1(Cc1ccccc1)C(=O)OCc1ccccc1`: the growth is 13.1%.

Take `O=C(c1ccc(F)c(F)c1Nc1ccc(I)cc1F)N1CC(O)([C@@H]2CCCCN2)C1`: the growth is -18.9% (active).

Turning to `C=CC(=O)N[C@@H](/C=C/C(=O)OCC)Cc1ccc(-c2cc(Cl)cc(Cl)c2)cc1`, the growth is -27.4% (active).

Take `Cc1cc2nc(NC(=O)CN3CCN(CCN4C(=O)c5cccc6cccc(c56)C4=O)CC3)sc2cc1C`: the growth is 52.3%.

With `CCN(CC)Cc1cc(Nc2c3ccc(Cl)cc3nc3c(C)cccc23)ccc1O`, the growth was -19.7% (active).

`O=C1C(=O)N(Cc2ccc(-c3ccccc3)cc2)c2ccc(OC(F)(F)F)cc21`: the growth was 17.7%.

For `Nc1ccc(S(=O)(=O)Nc2ccnn2-c2ccccc2)cc1`, the growth is 102%.

Take `O=C(/C=C/c1c[nH]c2ccccc12)c1cc2ccccc2o1`: the growth is 37.9%.

With `COC(=O)c1cc2oc(/C=N/NC(=O)c3cc4oc(-c5cccc(C(F)(F)F)c5)cc4[nH]3)cc2n1Cc1ccccc1`, the growth is 69.9%.

Regarding `CCCCCCNC(=O)Oc1ccc(/C(=C(\C)c2ccc(OC)cc2)c2ccc(OCCN3CCCCC3)cc2)cc1`, the growth was 46.3%.

Regarding `CCCCCCC12CCC(=O)N1CCc1cncn12` (stereo not drawn), the growth was 85.4%.

On to `Cn1c(C#N)ccc1-c1ccc(F)c(NC(=O)c2ccc(F)cc2)c1`, for which the growth was 60%.

Take `CCCCCN(CCCCC)CCCCCCCCN1CCCc2ccccc21`: the growth is -14.2% (active).

For `NC(=O)c1cc(I)ccc1NC(=O)COc1ccccc1`, the growth was -20.5% (active).

Regarding `O=C(NCCCNc1nccc(-n2ccc3cccnc32)n1)c1c(F)cccc1F`, the growth is 102%.

For `CC[N+](CC)=c1ccc2nc3c(cc(N)c4ccccc43)oc-2c1`, the growth was -55.6% (active).

Consider `CCCNc1nc2ccccc2c2c(=O)c3cccc(Cl)c3sc12`, for which the growth was 108%.

As for `CSCCCNC(=O)c1ccc2c(c1)/C(=C/c1[nH]c(C)cc1C)C(=O)N2`, the growth is 46.1%.

Regarding `N#C/C(=C1C=C/C(=N/O)C(Br)=C/1)c1ccccc1`, the growth is -20.5% (active).

Take `N/C(=N\N=C\c1cc2ccccc2[nH]1)N/N=C/c1cc2ccccc2[nH]1`: the growth was 101%.

Take `C=C1c2nc3ccccc3n2C=C(c2cccc(Cl)c2)N1Cc1ccc(OC)cc1`: the growth was -25% (active).

Consider `O=C1C=CC2(NN=C(c3ccccc3)N2c2cccc(Cl)c2)C(Cl)=C1` (stereo not drawn), for which the growth was 33%.

Regarding `COc1ccc(-c2cc(-c3ccc(Cl)cc3)c(C#N)c(=O)n2CCCCC(=O)NO)cc1`, the growth was 92.7%.

With `Cc1ccc(S(=O)(=O)n2cc(C(=O)C(=O)N3CCCCC3)c3ccccc32)cc1`, the growth is 85%.

(Values after PubChem BioAssay (NCI).)
